Test results taken from PubChem BioAssay (NCATS).
Records with an inconclusive call do not appear. Unmarked numbers belong to inactive results. Activity calls are given as the source filed them. Calls come from the whole dose curve; as a rule, active = well fitted activation curve with a large enough effect; inconclusive = small, poorly fitted or top-dose-only effect; inactive = flat fitted curve, though single readings scatter.

Assay: Cellular Toxicity (caspase-3) H-4-II-E (AID 663);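 for caspase-3 activation: cells exposed to compound for 16 hr before readout; 0% = DMSO basal and 100% = 100 µM tamoxifen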
Conditions: H-4-II-E rat hepatoma; Potency: caspase-3 activation; series mostly up to 92.2 µM; caspase-3 activation: at the top concentration
Source text: NIH Chemical Genomics Center [NCGC]
NIH Molecular Libraries Screening Centers Network [MLSCN]
National Institutes of Environmental Health Sciences [NIEHS]
National Toxicology Program [NTP]
We have developed a 1536-well cell-based assay for quantitative high throughput screening (qHTS) against a number of cell lines to determine in vitro caspase 3/7 of small molecules. This particular assay uses the H-4-II-E cell line which is derived from rat hepatoma.
NCGC Assay Protocol Summary:
The Caspase-Glo 3/7 assay (Promega) is a homogeneous method to measure caspase-3 and caspase-7 activities in cultured cells. The quantitation of caspase 3/7 activity is based on the cleavage of a peptide-aminoluciferin substrate. After caspase cleaves the substrate the free aminoluciferin is liberated and serves as the substrate of luciferase, which generates the light. The luminescent signal is proportional to amount of caspase 3/7 activity present.
Using the Caspase-Glo 3/7 assay, the amount of caspase 3/7 activity was measured in the H-4-II-E cell line with complete culture medium following compound treatment for 16 hours. The assay was performed in opaque white 1536-well plates. In the screen, tamoxifen and doxorubicin were used as positive controls. Library compounds were measured for their ability to cause the activation of caspase 3/7 in the cell line, as reflected by an increase in luminescence signal, in a concentration-dependent manner. Data were normalized to the controls for basal activity (DMSO only) and 100% stimulation (100 uM tamoxifen). AC50 values were determined from concentration-response data modeled with the standard Hill equation.
qHTS protocol for caspase 3/7 assay in H-4-II-E cells
[Step] [Parameter] [Value] [Description]
1. Reagent; 5 uL; 1500 H-4-II-E cells/well
2. Time; 5 hr; 37 °C incubation
4. Controls; 23 nL; Tamoxifen 0.23 uM to 100 uM & Doxorubicin 7.0 pM to 100 uM
5. Time; 16 hr; 37 °C incubation
6. Reagent; 5 uL; Caspase-Glo 3/7 reagent
7. Time; 20 min; Room Temperature
8. Detection; Luminescence; Viewlux plate reader
Keywords: caspase 3/7, apoptosis, H-4-II-E cell line, luminescence, NTPHTS, NTPHTS_NCGC, NIEHS, EPA, DSSTox, MLSMR, MLSCN, NIH Roadmap, qHTS, NCGC
Potency is the fitted concentration of half-maximal effect.

SMILES	caspase-3 activation [%]	Potency
Brc1cc(Oc2cc(Br)c(Br)c(Br)c2Br)c(Br)c(Br)c1Br	1.41	–
Cc1c2ccccc2c(C)c2c1ccc1ccccc12	-0.102	–
Cc1cc(=O)oc2cc(O)cc(O)c12	0.542	–
Nc1cc(C(=O)O)c(O)c(S(=O)(=O)O)c1	0.59	–
CC(CCC(=O)O)(c1ccc(O)cc1)c1ccc(O)cc1	-0.652	–
O=C(OCc1ccccc1)c1ccccc1O	-1.3	–
COc1cc(-c2ccc(N=C=O)c(OC)c2)ccc1N=C=O	0.361	–
OCC(CO)(CBr)CBr	-0.445	–
CC/C=C/C/C=C/C/C=C/CCCCCCCC(=O)OCC	-0.233	–
O=C1c2ccccc2C(=O)C1(O)O	18.1	–
Oc1ccc2c(c1)OCO2	0.704	–
Oc1c(Cl)cc(Cl)c(Cl)c1Cl	-0.889	–
Cc1cccnc1	-0.18	–
Nc1ccc(-c2ccc(N)c(O)c2)cc1O	1.43	–
C=Cc1cccc(C)c1	0.343	–
c1ccc(SCCSc2ccccc2)cc1	-0.688	–
N=C1C=CC(=C(c2ccc(N)cc2)c2ccc(N)cc2)C=C1	3.24	–
Nc1ccccc1O	21.3	–
c1ccc2ncccc2c1	-0.273	–
C=CC(C)(O)CCCC(C)CCCC(C)CCCC(C)C (stereo not given)	-0.987	–

SMILES	caspase-3 activation [%]	Potency
C/C=C/C=C/C=O	14.5	–
CC(C)COC(=O)COc1cc(Cl)c(Cl)cc1Cl	-0.0626	–
O=C(O)/C=C/c1ccc(/C=C/C(=O)O)cc1	-4.42	–
O=C(O)c1cc(N=Nc2ccc([N+](=O)[O-])cc2)ccc1O	-4.43	–
CCCCCCc1ccc(-c2ccc(C#N)cc2)cc1	-0.369	–
O=[N+]([O-])c1cc(N(CCO)CCO)ccc1NCCO	-0.743	–
CC(=O)OC(C(=O)c1ccccc1)c1ccccc1 (stereo not given)	-0.0916	–
CCCCCCN	1.82	–
CCc1ccc(C(c2ccc(CC)cc2)C(Cl)Cl)cc1	0.365	–
Cc1c(N)cccc1Cl	1.02	–
COc1ccc([N+](=O)[O-])cc1N	0.755	–
Cc1cc(-c2ccc(N=Nc3cc(S(=O)(=O)O)c4ccccc4c3N)c(C)c2)ccc1N=Nc1cc(S(=O)(=O)O)c2ccccc2c1N	-1.09	–
Oc1cc(Cl)cc(Cl)c1Cl	2.25	–
c1c[nH]cn1	-1.06	–
CC(C)OCC1CO1 (stereo not given)	0.133	–
O=C(O)c1ccc([N+](=O)[O-])cc1	0.42	–
CC1=C(/C=C/C(C)=C/C=C/C(C)=C/C=O)C(C)(C)CCC1	–	31.6 µM (active)
CC(=O)c1ccc(Cl)c(Cl)c1Cl	0.318	–
Clc1nc2ccccc2nc1Cl	3.63	–
O=CC(=O)c1ccccc1	3.27	–
